Screening results deposited in PubChem BioAssay by National Center for Advancing Translational Sciences (NCATS).
Hits are enriched below; roughly 19% of the tested compounds scored in any of these assays.
ELG1 repair inh – ELG1-dependent DNA repair inhibition. HEK293T ELG1-luciferase reporter, luminescence, 16 h; DNA damage induced by 5-fluorouridine. 2.3% of 330,000 active. AID 504467. Potency, µM (top dose mostly 46.1 µM), for inactives: at the highest dose activity change, negative = inhibition, most hits filed as inhibitors; note: potency is the fitted concentration of half-maximal effect; nearly all actives have a fitted effect of over 55% in size
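In this reporter screen, reduction of luminescence relative to DMSO vehicle indicated activity. Compounds and 5-fluorouridine were added together to 2,000 cells per well, incubated for 16 hr at 37 °C, then developed with ONE-Glo.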
TDP1 cell CPT – DT40-hTDP1 cell growth loss with CPT | chicken DT40 Tdp1-/-;hTDP1 cells + 20 nM CPT, ATP luminescence, 48 h | Potency, µM (highest dose often 46.2 µM), for inactives: at the top dose activity change, negative = growth inhibition, usual class: inhibitors | 12% of 420,000 active; note: potency is the fitted concentration of half-maximal effect; nearly all actives have a fitted effect of over 55% in size
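Chicken DT40 Tdp1-/- cells complemented with human TDP1, 400 cells/well, exposed to compounds plus 20 nM camptothecin for at least 48 h at 37 C; viability read as ATP content by CellTiter-Glo luminescence.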
IL-1B inflam inh – inflammasome signaling inhibition, IL-1 beta readout | THP-1 LPS/ATP IL-1B secretion, AlphaLISA, 16 h; hits give low values | activity change, % at 57.5 µM | 4.7% of 360,000 active | AID 743279; in the data active = activity change below about -50%; inconclusive = mostly about -30% to -49%
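Secreted IL-1B measured by AlphaLISA bead assay after 16 h compound exposure of THP-1 cells; compounds (final up to 57.5 uM) added 1 h before LPS (250 ng/mL) and ATP (1.25 mM) stimulation; lower signal means less secretion.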
TDP1 cell noCPT – qHTS for Inhibitors of human tyrosyl-DNA phosphodiesterase 1 (TDP1): qHTS in cells in absence of CPT; DT40 Tdp1-/- hTDP1 cells, no CPT, ATP luminescence, 48 h; Potency, µM (doses to about 46.2 µM), for inactives: top-dose activity change, negative = growth inhibition, usual class: inhibitors; 15% of 420,000 active; AID 686978, 2013; note: potency is the fitted concentration of half-maximal effect; nearly all actives have a fitted effect of over 55% in size
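Chicken DT40 Tdp1-/- cells complemented with human TDP1, screened without camptothecin (DMSO vehicle only), 400 cells/well. Compounds pin-transferred, cells incubated at 37 °C for at least 48 hr. Growth read as ATP-dependent luminescence (CellTiter-Glo, 30 min at RT).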
HT1080NT lethal – kills 2HG-producing HT-1080-NT fibrosarcoma cells. HT-1080-NT fibrosarcoma viability, CellTiter-Glo ATP luminescence, 48 h. AID 686970. Potency, µM (highest dose often 46.1 µM), for the others: at the top dose activity, negative = less viability, actives largely listed as cytotoxic. 1.6% of 360,000 active;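 note: NT is the 2HG producing partner of a matched IDH1 knockdown line; potency is the fitted concentration of half-maximal effect; 0% = DMSO-treated cells and -100% = media-only wells without cells; nearly all actives have a fitted effect of over 55% in size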
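Luminescent CellTiter-Glo readout after 48 hours of compound exposure at 37 degrees C defined viability of HT-1080-NT cells. Activity was normalized to DMSO wells and cell-free media wells; concentration-response curves were fitted and assigned curve classes.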
HT1080 IDH1KD tx – toxicity to HT-1080 IDH1 knockdown cells (counter line). Potency, µM (titrated, usually from 46.1 µM), without a hit: at the highest dose activity, negative = toxicity, most hits filed as cytotoxic. 2% of 360,000 active. HT-1080 IDH1 knockdown viability, ATP luminescence, 48 h;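 note: potency is the fitted concentration of half-maximal effect; 0% = DMSO wells and -100% = cell-free medium wells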
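% activity derives from luminescence (CellTiter-Glo), normalised to DMSO and no-cell wells. HT-1080-IDH1KD cells, 750/well, had 48 h compound exposure at 37 °C.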
Numbers without * were called inactive; ? = inconclusive; . = no result given. Unless noted, calls come from the whole dose curve; as a rule, active = well fitted curve in the direction sought with a large enough effect; inconclusive = small, poorly fitted or top-dose-only effect, or another doubt; inactive = no such curve, though single readings can be large; an effect the other way counts as inactive or inconclusive. Unless noted, % is set by controls: 0 for no effect and ±100 for the full control effect.

SMILES	ELG1 repair inh	TDP1 cell CPT	IL-1B inflam inh	TDP1 cell noCPT	HT1080NT lethal	HT1080 IDH1KD tx
C=CCOC(=O)C1=C[C@H](c2coc3ccccc3c2=O)C[C@H](OCc2ccc(CO)cc2)O1	8.2µM*	?	20	?	5%	5%
CCCn1c(NC(=O)c2ccc(F)cc2)nc2ccccc21	2%	-18%	29	?	3%	0%
Cc1cc(C(=O)N/N=C/c2cccc([N+](=O)[O-])c2)c(C)n1-c1ccccc1	?	?	-16	23µM*	-1%	-14%
O=C(CSc1nnc(COc2ccccc2)o1)Nc1ccc(F)cc1	7%	6%	9	15%	0%	2%
CC(=O)c1cccc(NC(=O)c2sc(-n3nc(C)c(CCC(C)C)c3C)nc2C)c1	.	13µM*	.	?	.	.
O=C(Nc1nnc2n1CCS2)c1cc(C(F)(F)F)cc(C(F)(F)F)c1	.	5.8µM*	.	4.6µM*	.	.
COC(=O)c1ccc(NCc2c(O)ccc(O)c2Br)cc1Cl	.	2.6µM*	-119*	4.6µM*	-12%	-24%
CCOc1ccc(-n2c(SCC(=O)Nc3ccc(CC)cc3)nc3c(oc4ccccc43)c2=O)cc1	.	1%	.	?	.	.
CC(C)(C)N=C1NN=C(c2ccc(S(=O)(=O)N3CCCCC3)cc2)CS1	?	16µM*	-30	?	-21%	-15%
CCC(=O)Nc1nnc(S(=O)(=O)N2c3ccccc3CC2C)s1 (centres undefined)	-3%	12%	-27	-16%	-3%	-5%
Cc1cccc(C)c1NC(=O)CN1CCN(C(=O)CNC(=O)c2ccc(-c3ccccc3)cc2)CC1	.	?	29	16µM*	2%	?
O=C(CN(C(=O)CCC(=O)Nc1ccccn1)c1ccc2c(c1)OCO2)NCc1ccc(F)cc1	-5%	-1%	1	-24%	-6%	-5%
COc1ccc2nc(/N=C(\N)NC(=O)C(C)(C)C)nc(C)c2c1	20%	-18%	?	?	4%	-1%
CCCCCc1ccc(C)cc1O	.	-68%	.	-72%	.	.
CCOC(=O)c1cccc(NC(=O)CCS(=O)(=O)c2ccc3c(c2)CCN3C(=O)CC)c1	.	?	.	-29%	.	.
Cc1cc(N2CCCC2)nc2ccc(NC(=S)NC(C)C)cc12	8%	?	-15	16µM*	4%	10%
Cc1cc(C[n+]2cc(Br)ccc2N)c2ncccc2c1	0%	12µM*	-62*	10µM*	-7%	?
Cn1ncc([N+](=O)[O-])c1C(=O)Nc1ccc(-c2ccccc2)cc1	?	0%	26	10%	3%	3%
COc1cccc(Cn2c(=O)n(CC3CCC(C(=O)N4CCOCC4)CC3)c(=O)c3sccc32)c1 (centres undefined)	.	?	.	21µM*	.	.
CS(=O)(=O)Cc1ccc(C(=O)NC2CCCc3ccccc32)cc1 (centres undefined)	5%	3%	13	14%	6%	2%
O=C(CSc1ncccn1)NC1CCCC1	.	-1%	18	-3%	7%	7%
CCc1ccc(N(CC)C(=O)Cn2nc(Cc3cccnc3)c3ccccc3c2=O)cc1	.	-26%	.	?	.	.
O=C(NNC1=C(C(=O)C(F)(F)F)CCC1)c1ccccc1O	?	16µM*	82	21µM*	23µM*	?
CCOc1cc(N2CCOCC2)c(OCC)cc1NC(=O)c1ccc(C)cc1	?	?	6	9.2µM*	-6%	-10%
O=C(c1ccco1)N1CCN(c2nc(C(F)(F)F)nc3c2nnn3Cc2ccccc2)CC1	?	18µM*	?	?	?	?
SMILES	ELG1 repair inh	TDP1 cell CPT	IL-1B inflam inh	TDP1 cell noCPT	HT1080NT lethal	HT1080 IDH1KD tx
CC1CCN(c2ccc(NC(=S)NC(=O)c3ccc(-c4cccc([N+](=O)[O-])c4)o3)cc2)CC1	?	11µM*	-15	10µM*	?	6.3µM*
O=C(COc1ccccc1[N+](=O)[O-])N(Cc1ccco1)c1ccccn1	.	-4%	.	-26%	.	.
C=CCOc1c(Br)cc(CNn2nnnc2N)cc1OC	-7%	-20%	24	7.3µM*	-6%	0%
CN(c1ccc(Cl)cc1)S(=O)(=O)c1nnc(NC(=O)C2CCCCC2)s1	.	-11%	.	-21%	.	.
C=CCNc1nc2c(c(=O)n(C)c(=O)n2C)n1Cc1ccc(F)cc1	?	2.3µM*	53	6.5µM*	-16%	-15%
Cc1cc(C)c(C(O)c2ncc(-c3cccc4ccccc34)[nH]2)c(C)c1 (centres undefined)	.	?	0	?	?	?
Cc1cc(C)c(NC(=O)Cn2nc3c(cc2=O)CCCC3)c(C)c1	.	0%	.	-5%	.	.
C[C@H](CO)N1C[C@H](C)[C@@H](CN(C)C(=O)Nc2ccccc2)Oc2c(NC(=O)Nc3ccc(C(F)(F)F)cc3)cccc2C1=O	?	13µM*	-9	?	?	?
CCCCn1c(NC(=O)c2ccccc2Cl)c(C#N)c2nc3ccccc3nc21	23µM*	23µM*	-98*	26µM*	5.8µM*	9.2µM*
COC(=O)[C@@]12C[C@@H](CC(=O)N3CCN(C(=O)C4CC4)CC3)C(=O)N(Cc3cccc4ccccc34)C1=CCC(C)(C)C2	.	?	-12	21µM*	?	?
CCn1cc(/C=C(\NC(=O)c2ccccc2OC)C(=O)NCCN2CCOCC2)c2ccccc21	.	?	-6	?	5%	8%
CNC(=O)C(=O)NCC(c1ccc2c(c1)OCO2)N1CCOCC1 (centres undefined)	.	1%	.	2%	.	.
COc1ccc(NC(=O)C2(C)Cc3c(-c4ccc5c(c4)OCO5)ccnc3O2)cc1OC (centres undefined)	.	?	2	?	-28%	?
CC(C)c1nc(C#N)c(NN)o1	?	0%	44	-10%	8%	-5%
Cc1ccc(S(=O)(=O)N(C)C)cc1NC(=O)C1CCCN(C(=O)c2ccc(Cl)cc2)C1 (centres undefined)	1%	?	11	?	-7%	-6%
COc1cc(C(C)=O)ccc1OCC(=O)N1CCC(Cc2ccccc2)CC1	.	?	-10	?	-15%	-14%
CCc1nn(CC(=O)NCCN2CCN(C)CC2)c(=O)c2cc3c(OC)cccc3n12	19%	4%	-7	0%	6%	9%
